Source: PubChem BioAssay
Results with a measured potency or affinity are listed apart. Inconclusive results are not listed. Activity calls are given as the source filed them. Unless noted, how the calls were made is not given here.

Legend:
[1] = cytotoxicity in PAX8-dependent RMG-1 cells, dose response, cell-based, cherry-pick (AID 687029;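 active means signal drop whose fitted half-maximal concentration is at most twice the top valid dose, in every test run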;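 further: cells exposed to compound for 96 hours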)
[2] = inhibitors of CMV-promoter luciferase reporter, dose response, counter-screen for Pax8 inhibitor project, cell-based, HEK293, luminescence, dry powder (AID 743020;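 active means signal-lowering compounds whose fitted half-maximal concentration is at or below twice the top tested dose in every run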;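 further: HEK293 cells stably expressing the CMV luciferase reporter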)
[3] = non-specific cell cytotoxicity, dose response, cytotoxicity control for PAX8 inhibitor project, plate reader, dry powder samples (AID 743021)
[4] = IGROV1 ovarian cancer cell cytotoxicity, dose response, PAX8 inhibitor project, plate reader, dry powder samples (AID 743043);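 further: more negative means fewer viable cells or more cytotoxicity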
[5] = A2780 ovarian cancer cell cytotoxicity, dose response, cytotoxicity control, plate reader, dry powder samples (AID 743046);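 further: 0% = neutral control wells and -100% = cytotoxic reference compound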
[6] = IOSE-T80 ovarian epithelial cell cytotoxicity, dose response, cytotoxicity control for PAX8 inhibitor project, plate reader, dry powder samples (AID 743045);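 further: 0% = neutral control median and -100% = positive control median; more negative values mean more cell killing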
[7] = NIH:OVCAR-3 ovarian cancer cell cytotoxicity, dose response, PAX8 inhibitor project, plate reader, dry powder samples (AID 743044); conditions: max activity: at 35 µM, active compounds read low unless noted
[8] = cytotoxicity in OVCAR8 ovarian cancer cells, dose response, PAX8 project, cell-based, plate reader, dry powder samples (AID 743197)
[9] = A549 cell cytotoxicity, dose response, cytotoxicity control, plate reader, cherry-pick, antagonist series (AID 743412);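 further: 0% = neutral control wells and -100% = positive control wells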

Measured: max activity

CN1c2ccc(-c3ccccc3)cc2[C@H]2[C@H](CCN2C(=O)NC2CCCCC2)[C@@H]1CO
inactive: [1] | [2] | [3] | [4] | [5]

COc1cc(/C=C2\SC(=S)N(CCC(=O)N3CCCCC3)C2=O)cc(OC)c1OC
inactive: [1] | [2] | [3] | [6]

CC1CCCC=CC2CC(OC(=O)CN(C)C)CC2C(O)C=CC(=O)O1 (stereo not drawn)
inactive: [1] | [3]

Cc1ccc(S(=O)(=O)Nc2ccc3c(c2)CC(=O)N([C@@H](C)CO)C[C@H](C)[C@@H](CN(C)C(=O)Nc2ccc(C(F)(F)F)cc2)O3)cc1
inactive: [1] | [2] | [4] | [7] 7.6% [at 2.1 µM, active compounds read low] | [6] | [5] | [8]

O=C1/C(=C/c2ccccc2F)SC(=S)N1CC(=O)N1CCCCC1c1cccnc1 (stereo not drawn)
inactive: [1] | [2] | [3] | [4] | [5]

Cc1cc(NC(=O)CCCS(=O)(=O)c2nc(-c3cccs3)cc(C(F)(F)F)n2)no1
inactive: [1] | [2] | [3] | [6]

O=S(=O)(c1ccccc1F)N1CC[C@@H]2[C@H]1c1cc(-c3cccc(F)c3)ccc1N[C@@H]2CO
inactive: [1] | [2] | [6] | [5]

COc1ccc(S(=O)(=O)Nc2ccc3c(c2)C(=O)N([C@H](C)CO)C[C@H](C)[C@H](CN(C)Cc2ccc(C(F)(F)F)cc2)OCCCC[C@H](C)O3)cc1
inactive: [1] | [2] | [3] | [4] | [5]

Cc1cc(C)c2sc(NNC(=O)c3ccc(S(=O)(=O)N4CCc5ccccc5C4)cc3)nc2c1
inactive: [1] | [2] | [3] | [6]

COc1ccccc1C#Cc1ccc2c(c1)O[C@H](CN(C)Cc1cccnc1)[C@H](C)CN([C@@H](C)CO)S2(=O)=O
not listed: [7] | [8] | [9]
inactive: all other assays above

COc1ccc(S(=O)(=O)Nc2ccc3c(c2)CC(=O)N([C@@H](C)CO)C[C@@H](C)[C@@H](CN(C)Cc2ccc(-c4ccccc4)cc2)O3)cc1
inactive: [1] | [2] | [3] | [4] | [6]

CC(C)CC#Cc1ccc2c(c1)O[C@H](CN(C)Cc1ccc(C(=O)O)cc1)[C@@H](C)CN([C@H](C)CO)S2(=O)=O
not listed: [3] | [7] | [9]
inactive: all other assays above

C[C@@H]1CCCCO[C@H](CN(C)Cc2ccc(C(F)(F)F)cc2)[C@H](C)CN([C@@H](C)CO)C(=O)c2cc(NS(=O)(=O)c3ccc(F)cc3)ccc2O1
inactive: [1] | [2] | [3] | [6]

C[C@H](CO)N1C[C@H](C)[C@@H](CN(C)Cc2ccc(Cl)c(Cl)c2)Oc2ccc(NS(=O)(=O)c3ccccc3)cc2CC1=O
not listed: [7] | [8] | [9]
inactive: all other assays above

C[C@H]1CCCCO[C@H](CN(C)C(=O)C2CCCCC2)[C@@H](C)CN([C@@H](C)CO)C(=O)c2cc(NC(=O)Nc3ccc(F)cc3)ccc2O1
inactive: [1] | [2] | [3] | [7] -23.8% | [6] | [5] | [8]

Cc1ccc(-c2csc(NC3OC(=O)c4ccccc43)n2)cc1 (stereo not drawn)
inactive: [1] | [2] | [3] | [4] | [5]

C[C@H](CO)N1C[C@H](C)[C@@H](CN(C)C(=O)C2CCCCC2)OCCCC[C@H](C)Oc2ccc(NS(=O)(=O)c3ccc(Cl)cc3)cc2C1=O
not listed: [7] | [9]
inactive: all other assays above

COc1ccc(CN(C)C[C@H]2OCCCC[C@@H](C)Oc3ccc(NC(=O)Nc4ccc(F)cc4)cc3C(=O)N([C@@H](C)CO)C[C@@H]2C)cc1
inactive: [1] | [2] | [4] | [6]

Cc1ccc(S(=O)(=O)N(C)C[C@@H]2Oc3cc(C#Cc4ccncc4)ccc3S(=O)(=O)N([C@H](C)CO)C[C@H]2C)cc1
not listed: [7] | [8] | [9]
inactive: all other assays above

O=C(/C=C/c1ccccc1)Nc1cccc(C(=O)O)c1
not listed: [4] | [8]
inactive: all other assays above

C[C@@H]1CN([C@H](C)CO)C(=O)c2cc(NC(=O)Nc3ccc(C(F)(F)F)cc3)ccc2O[C@@H](C)CCCCO[C@@H]1CN(C)C(=O)c1ccccc1
not listed: [7] | [8] | [9]
inactive: all other assays above

Cc1ccc2cccc(NS(=O)(=O)c3ccccc3)c2n1
inactive: [1] | [2] | [3] | [7]

CN(C)CCN(C(=O)/C=C/c1cccs1)c1nc2c(F)cc(F)cc2s1
inactive: [1] | [2] | [3] | [6] | [5]
